# PAX8 inh HTS: PAX8 transcriptional activity inhibition; RMG-I TPO-luciferase reporter, SteadyGlo, 24 h; inhibition, % at 12.6 µM; 360,000 compounds, 1.2% hits; AID 652154;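 active = mean replicate inhibition at least 60% with every replicate also reaching 60%; inconclusive = only one of the two criteria is met; inactive = mean below 60% and not all replicates reaching 60%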;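 also: luciferase light reporting Pax8 driven TPO promoter activity; plate controls were median of neutral control wells for no effect and mitoxantrone controls for full effect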
# Env fusion inh: HIV envelope-mediated fusion inhibition | HeLa-JRFL Env/CEM21 cell fusion, luciferase | inhibition, % at 12.3 µM | 360,000 compounds, 1.1% hits;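 active = mean replicate inhibition score of at least 50 and every replicate individually at or above 50; inconclusive = only one of the two criteria met; inactive = mean below 50 and not all replicates reaching 50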;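 also: 0% = plate neutral controls and 100% = maraviroc near 300 nM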
# EWS-Fli inh: blocks EWS/Fli oncoprotein-driven transcription | A673 NR0B1-luciferase reporter, viability-normalised | 350,000 compounds, 0.67% hits | inhibition, % at 12.6 µM;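 active = mean inhibition of at least 50% after viability correction, with every replicate also passing that limit; inconclusive = mean reaches 50% but only one of two replicates passes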;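 also: firefly luciferase signal divided by Alamar Blue viability fluorescence both relative to DMSO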
# miR122 inh: blocks miR-122 activity in Huh7 sensor cells. Huh7 miR-122 Renilla luciferase sensor, 48 h; neutral wells = 0, positive control = 100. activation (reporter increase), % at 12.5 µM. 340,000 compounds, 0.3% hits. AID 602342;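 active = mean replicate activation score at least 90 and every replicate individually at or above 90; inconclusive = only one of the two criteria met; inactive = neither criterion met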;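 also: higher luciferase means less miR-122 activity so hits act as miR-122 inhibitors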
# Statin myotox sup: protects C2C12 myotubes from simvastatin toxicity; ATP luminescence, 48 h; scaled: DMSO 0, geranylgeraniol control 100; rescue of ATP level, % at 7.49 µM; 330,000 compounds, 0.78% hits;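 active = mean ATP rescue above about 67%, or every replicate alone reaching that limit, limit read from the data, passing the limit was not always enough; inconclusive = no clear call, values can overlap the other calls; inactive = mean under the limit and some replicate under it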;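 also: myotubes were challenged with 10 µM simvastatin during compound exposure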
# INS-1E GSIS act: primary screen for activators of insulin secretion dependent on glucose, INS-1E cells, GLuc reporter luminescence; activation, % at 16.6 µM; INS-1E GLuc reporter insulin secretion, 2-3 h; 370,000 compounds, 0.61% hits;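 active = lowest replicate activation of at least 40%, so every replicate reaches that level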;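 also: 0% = median of neutral control wells and 100% = median of IBMX positive control wells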
# * marks the source's active call; other numbers are inactive results; ? = inconclusive; . = no result shown; [ ] = another dose, or the depositor's remark. An excerpt weighted towards active compounds, which were near 3.1% of everything screened.
SMILES,PAX8 inh HTS,Env fusion inh,EWS-Fli inh,miR122 inh,Statin myotox sup,INS-1E GSIS act
CCc1nc(N2CCCCC2C)c2oc3ccccc3c2n1 (configuration not stated),.,75*,.,10,-29,70
CCCC(=O)Nc1ccc2c(c1)C(=O)N(C)C[C@@H](OC)[C@H](C)CN(CC1CCOCC1)[C@@H](C)CO2,.,.,-4,5[16.7 µM],0,-4
CC(C)C#Cc1cnc2c(c1)C(=O)N([C@H](C)CO)C[C@H](C)[C@H](CN(C)C(=O)c1cccnc1)O2,11,.,4,7[16.7 µM],7,15
COc1ccc(NC(=O)N(C)C[C@H]2OCc3ccccc3-c3c(n(C)c4ccccc34)C(=O)N([C@@H](C)CO)C[C@H]2C)cc1,.,.,-16,.,-5,-22
Cc1cccc(NC(=O)c2cccc(NS(=O)(=O)c3ccc(Cl)cc3)c2)c1,.,.,.,3,105*,.
O=c1c2cnn(-c3ccc(F)cc3)c2ncn1Cc1ccccc1,.,.,.,-5,158*,.
COc1cccc(-n2nnnc2SCC(=O)NCCc2ccccc2)c1,.,.,.,-3,102*,.
Cc1ccc(S(=O)(=O)Nc2ccc3c(c2)C(=O)N([C@@H](C)CO)C[C@H](C)[C@@H](CN(C)Cc2ccc(Cl)c(Cl)c2)OCCCC[C@@H](C)O3)cc1,103*,13[16.7 µM],12,-5[16.7 µM],.,-20
O=C(C1CCC(Cn2c(=S)[nH]c3ccccc3c2=O)CC1)N1CCN(c2ccccc2)CC1 (configuration not stated),9,?,.,11,-19,6
C[C@H]1CCCCO[C@@H](CN(C)S(=O)(=O)c2ccccc2)[C@@H](C)CN([C@@H](C)CO)C(=O)c2cc(NC(=O)Cc3ccccc3)ccc2O1,49,2[16.7 µM],23,1[16.7 µM],.,-19
COc1cc(C2C(C#N)=C(N)Oc3cc4c(cc32)OCO4)cc(OC)c1OC (configuration not stated),96*,-65,62*,.,.,-3
N#Cc1ccc(-c2ccc3c(c2)[C@H]2[C@H](CCN2C(=O)C2CCCCC2)[C@H](CO)N3)cc1,21,.,4,-1[16.7 µM],20,7
CCCCCc1c(-c2ccccc2OC)ncn1CCc1ccccc1OC,99*,69*,43,.,.,9
COc1ccc(-c2cc(C#N)nc(Cl)n2)cc1,2,-40,-7,.,.,.
Fc1ccc(N2CCN(Cc3nnc(-c4ccccc4)o3)CC2)cc1,-12,14,-1,.,.,-5
CN(C[C@@H]1N[C@@H](CO)[C@@H]1c1ccc(-c2cccc(F)c2)cc1)S(C)(=O)=O,10,.,-2,7[16.7 µM],17,-3
CN(C)C(=O)C[C@@H]1CC[C@@H]2[C@@H](COc3ccc(NC(=O)C4CCOCC4)cc3C(=O)N2C)O1,-13,-6[16.7 µM],0,3[16.7 µM],-8,0
CCCCCCN(C(=O)CCl)c1ccccc1,104*,16,42,-20,-62,2
CC(C)CC(c1nnnn1C1CCCC1)N1CCN(c2ccccc2F)CC1 (configuration not stated),.,.,.,2,117*,-12
COc1ccc2c3c(n(C)c2c1)[C@@H](CO)N(C)CC31CN(C(=O)C2CCC2)C1,.,.,-2,.,.,-4
CC1=CC(C)(C)N2C(=O)C3(SCC(=O)N3c3ccc(F)cc3)c3cc(C)cc1c32 (configuration not stated),.,72*,.,-2,47,-34
O=C(Cc1ccc(NC(=O)C2CCCN(C(=O)c3ccccc3)C2)cc1)Nc1cccc(C(=O)N2CCCCC2)c1 (configuration not stated),-1,-6,12,.,.,79*
CCOCCCNC(=O)/C(C#N)=C/c1cc(OC)c(O)c([N+](=O)[O-])c1,5,-36,1,.,.,-49
CN(C[C@H]1N[C@@H](CO)[C@@H]1c1ccc(-c2cccc(F)c2)cc1)S(C)(=O)=O,100*,.,14,0[16.7 µM],-4,7
NC(=O)c1c(NC(=O)c2cccs2)sc2c1CCCCCC2,.,.,.,-7,-40,21
SMILES,PAX8 inh HTS,Env fusion inh,EWS-Fli inh,miR122 inh,Statin myotox sup,INS-1E GSIS act
C[C@H](CO)N1C[C@H](C)[C@H](CN(C)S(=O)(=O)c2cccs2)Oc2ccc(NC(=O)Nc3ccc4c(c3)OCO4)cc2CC1=O,34,99*,17,-7,-30,-43
CCOc1c2ccc(C(=O)NCc3ccc(C(F)(F)F)cc3C(F)(F)F)cc2nn1C,-1,0,-4,-10,12,-12
CN1CCN(Cc2c(C(=O)N/N=C/c3cccc(Br)c3)nnn2-c2nonc2N)CC1,51,5,52*,-5,-1,1
O=C(O)CC1C(=O)OCN1C(=O)OCc1ccccc1 (configuration not stated),.,.,1,-1,-5,-2
Cn1c(=O)n2n(c1=O)[C@H](C1CC1)C=C1CN3[C@@H]([C@H](Cc4ccccc4)OC(=O)[C@@H]3Cc3ccccc3)[C@@H]12,-2,-1[16.7 µM],-6,.,.,.
C[C@@H]1CCCCO[C@@H](CN(C)Cc2ccncc2)[C@@H](C)CN([C@@H](C)CO)C(=O)c2cc(NC(=O)C3CCCCC3)ccc2O1,2,13[16.7 µM],0,-3[16.7 µM],-72,-5
Cc1ccc(S(=O)(=O)Nc2ccc3c(c2)C(=O)N([C@@H](C)CO)C[C@@H](C)[C@H](CN(C)C(=O)Nc2ccccc2)O3)cc1,-5,.,-2,0[16.7 µM],35,19
OC(CNCCc1ccc(C(F)(F)F)cc1)COc1ccc2ccccc2c1 (configuration not stated),12,27,32,-12,8,64
COc1ccc(-n2c(C)cc(C=O)c2C)cc1Cl,31,-215,.,0,102*,.
Cc1ccc(Cn2c(N)nc3ccccc32)cc1,27,59*,15,-2,9,-3

# From PubChem BioAssay
